Assay results from PubChem BioAssay (NCI).
Where “and” joins values, the source holds several entries; their conditions need not be identical. Equal entries are not always repeated. This is part of a sample that, as a whole, favours compounds with a hit. Of some 83,000 tested, about 20% had one in any assay.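 The endpoint reported here, percent growth, reads 100 for growth as untreated, 0 for no net growth and -100 for all cells dead.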 Calls of active or inactive are those of the source. The calls were made as follows: active = growth percent below 10; inactive = the rest.

Legend:
Assay in all cases: NCI-60 one-dose screen, 48 h (100 = growth as untreated, 0 = no growth, -100 = all killed)
Conditions in all cases: 10 µM unless noted
SR leukemia = test system: SR leukemia
RPMI-8226 leukemia = test system: RPMI-8226 leukemia
OVCAR-8 ovarian = test system: OVCAR-8 ovarian
OVCAR-5 ovarian = test system: OVCAR-5 ovarian
OVCAR-4 ovarian = test system: OVCAR-4 ovarian
SK-OV-3 ovarian = test system: SK-OV-3 ovarian
IGROV1 ovarian = test system: IGROV1 ovarian
OVCAR-3 ovarian = test system: OVCAR-3 ovarian
HS 578T breast = test system: HS 578T breast
NCI/ADR-RES ovarian = test system: NCI/ADR-RES ovarian

Row | SMILES | growth (SR leukemia) | growth (RPMI-8226 leukemia) | growth (OVCAR-8 ovarian) | growth (OVCAR-5 ovarian) | growth (OVCAR-4 ovarian) | growth (SK-OV-3 ovarian) | growth (IGROV1 ovarian) | growth (OVCAR-3 ovarian) | growth (HS 578T breast) | growth (NCI/ADR-RES ovarian)
1 | Cn1cc(C2=C(c3cccc4ccccc34)C(=O)NC2=O)c2cc(Br)ccc21 | 60.8% (inactive) | 121% (inactive) | 95.9% (inactive) | 126% (inactive) | 124% (inactive) | 90.3% (inactive) | 94.9% (inactive) | 104% (inactive) | 82% (inactive) | 92.2% (inactive)
2 | O=c1oc2c(Br)cc(Br)cc2cc1-c1cc(-c2ccc(-c3cc(-c4cc5cc(Br)cc(Br)c5oc4=O)nc(-c4cc5cc(Br)cc(Br)c5oc4=O)c3)cc2)cc(-c2cc3cc(Br)cc(Br)c3oc2=O)n1 | 92.5% (inactive) | 102% (inactive) | 108% (inactive) | 109% (inactive) | 113% (inactive) | 101% (inactive) | 106% (inactive) | 104% (inactive) | 90.7% (inactive) | 98.1% (inactive)
3 | N#CC(Cc1cccc2ccccc12)c1cc2ccccc2[nH]1 (stereo not given) | 99.2% (inactive) | 72.3% (inactive) | 87.7% (inactive) | 89% (inactive) | 95.1% (inactive) | 84.1% (inactive) | 86.4% (inactive) | 89.7% (inactive) | 89.7% (inactive) | 87.2% (inactive)
4 | CCOC(=O)C1=C(C)NC(=O)NC1c1c(Cl)n(-c2ccccc2)c2ccccc12 (stereo not given) | 68.6% (inactive) | 68.4% (inactive) | 85.6% (inactive) | 84.7% (inactive) | 96% (inactive) | 85.9% (inactive) | 66.1% (inactive) | 69.2% (inactive) | 76.1% (inactive) | 85% (inactive)
5 | O=[N+]([O-])c1ccc2[nH]c3nccc(NCc4cccc(Cl)c4)c3c2c1 | 50.5% (inactive) | 82.9% (inactive) | 37.5% (inactive) | 86.3% (inactive) | -35% (active) | 91.9% (inactive) | 93.1% (inactive) | 49.8% (inactive) | 17.5% (inactive) | 64.4% (inactive)
6 | CC(C)(C)CC(N)=O | 102% (inactive) | 107% (inactive) | 97.7% (inactive) | 102% (inactive) | 100% (inactive) | 88.2% (inactive) | 112% (inactive) | 110% (inactive) | 106% (inactive) | 102% (inactive)
7 | Cc1ccc(C(=O)N(CCCN)[C@@H](c2nc3cc(Cl)ccc3c(=O)n2Cc2ccccc2)C(C)C)cc1 | -32% (active) | -36.6% (active) | -11.7% (active) | -17.5% (active) | 33.3% (inactive) | 38.6% (inactive) | 8.41% (active) | -13.7% (active) | -12.8% (active) | -30.1% (active)
8 | CC(=O)N1N=C(c2ccc(F)cc2)CC1c1sc(N(C)Cc2ccccc2)nc1Cl (stereo not given) | 94.6% (inactive) | 75.2% (inactive) | 105% (inactive) | 109% (inactive) | 88.7% (inactive) | 101% (inactive) | 96% (inactive) | 101% (inactive) | 109% (inactive) | 92% (inactive)
9 | O=Nc1c(O)ccc2ccccc12 | 23.6% (inactive) and 87.6% (inactive) | 37.8% (inactive) and 79.9% (inactive) | -3.35% (active) and 93% (inactive) | 70.1% (inactive) and 112% (inactive) | 19% (inactive) and 89% (inactive) | 93.6% (inactive) and 101% (inactive) | 51.5% (inactive) and 42% (inactive) | 1.11% (active) and 81% (inactive) | 54% (inactive) and 112% (inactive) | 6.43% (active) and 97.7% (inactive)
10 | COc1ccc(-c2csc(NC(=O)CN3CCN(CCO)CC3)n2)cc1NS(=O)(=O)c1cccc2c(N(C)C)cccc12 | -6.12% (active) | 36% (inactive) | 84.1% (inactive) | 97% (inactive) | 68.2% (inactive) | 90.7% (inactive) | 77.3% (inactive) | 79.5% (inactive) | 65.7% (inactive) | 93.3% (inactive)
11 | Cc1ccc(NC(=O)N/C(N)=N/c2nc(=O)c3ccccc3s2)cc1 | 88.1% (inactive) | 101% (inactive) | 101% (inactive) | 102% (inactive) | 99.8% (inactive) | 94.5% (inactive) | 91.9% (inactive) | 100% (inactive) | 82.9% (inactive) | 110% (inactive)
12 | COCCn1cc(-c2nc(-c3cn(CCOC)c4ncccc34)cs2)c2ccccc21 | 102% (inactive) | 45.2% (inactive) | 97.7% (inactive) | 46% (inactive) | 23.1% (inactive) | 63.3% (inactive) | 36.7% (inactive) | 17.2% (inactive) | 86.7% (inactive) | 95.2% (inactive)
13 | O=C1C(c2c[nH]c3ccccc23)=C(c2coc3cc(Br)ccc23)C(=O)N1O | 90.5% (inactive) | 89.8% (inactive) | 106% (inactive) | 105% (inactive) | 115% (inactive) | 98.8% (inactive) | 85.2% (inactive) | 102% (inactive) | 94.5% (inactive) | 105% (inactive)
14 | Cc1nc(Nc2ncc(C(=O)Nc3c(C)cccc3Cl)s2)cc(N2CCN(CCO)CC2)n1 | 40.4% (inactive) and 14.7% (inactive) | 92.8% (inactive) and 61.1% (inactive) | 24.2% (inactive) and -24.8% (active) | 23.7% (inactive) and 10.2% (inactive) | 52.8% (inactive) and 44.8% (inactive) | -7.55% (active) and -25.8% (active) | -16.4% (active) and -37% (active) | 37.3% (inactive) and 20.4% (inactive) | -8.57% (active) | 45.8% (inactive) and 23.7% (inactive)
15 | O=C(CN1C(=O)S/C(=C\C(Cl)=C\c2ccccc2)C1=O)NC1C=CS(=O)(=O)C1 (stereo not given) | 6.39% (active) | 0.667% (active) | 4.68% (active) | 44.2% (inactive) | 39.4% (inactive) | 98.8% (inactive) | -16.1% (active) | -12.6% (active) | 51.7% (inactive) | 24.7% (inactive)
16 | COc1ccccc1/C=C/C(=O)/C=C/c1ccccc1OC | 16.2% (inactive) and 7.78% (active) | 7.24% (active) and 1.3% (active) | -25.9% (active) and 16.5% (inactive) | -15.7% (active) and -6.94% (active) | 20.6% (inactive) and 13% (inactive) | 5.47% (active) and 14.6% (inactive) | -53.8% (active) and -46.1% (active) | -29.1% (active) and -36.7% (active) | -0.48% (active) and 50.4% (inactive) | -2.31% (active) and 18.6% (inactive)
17 | COc1cc(N=Nc2ccc(O)c3ncccc23)c2ncccc2c1 | 7.54% (active) | 31.7% (inactive) | 17.1% (inactive) | 59.8% (inactive) | 17.4% (inactive) | 43.3% (inactive) | 27.4% (inactive) | 30.3% (inactive) | 33.9% (inactive) | -1.77% (active)
18 | Cc1ccc(/C=C(\C#N)c2cc3ccccc3[nH]2)cc1 | 16.2% (inactive) | 60.2% (inactive) | 63% (inactive) | 65.2% (inactive) | 71.6% (inactive) | 67.1% (inactive) | 55.3% (inactive) | 29.7% (inactive) | 61.9% (inactive) | 16.1% (inactive)
19 | Nc1nc2c(s1)CCc1cn(S(=O)(=O)c3ccccc3)cc1-2 | 75.2% (inactive) and 92.8% (inactive) | 98.9% (inactive) and 91.4% (inactive) | 88.6% (inactive) and 110% (inactive) | 102% (inactive) and 104% (inactive) | 87.5% (inactive) | 106% (inactive) and 109% (inactive) | 100% (inactive) | 96% (inactive) and 108% (inactive) | 86.4% (inactive) and 107% (inactive) | 91.9% (inactive) and 103% (inactive)
20 | O=C1c2cccc3cccc(c23)C(=O)N1N1C(=O)c2cccc3c(N4CCNCC4)ccc(c23)C1=O | -6.4% (active) | 68.8% (inactive) | 82.6% (inactive) | 121% (inactive) | 116% (inactive) | 104% (inactive) | 91.2% (inactive) | 101% (inactive) | 85.9% (inactive) | 82.6% (inactive)
21 | O=C(/C=C/c1ccccc1)c1cccs1 | 94.9% (inactive) and 24.1% (inactive) | 49.3% (inactive) and 6.44% (active) | 97.5% (inactive) and 94% (inactive) | 93.2% (inactive) and 108% (inactive) | 97.7% (inactive) and 87.3% (inactive) | 104% (inactive) and 112% (inactive) | 104% (inactive) and 116% (inactive) | 97% (inactive) and 117% (inactive) | 100% (inactive) | 99.5% (inactive) and 100% (inactive)
22 | COc1ccc2nc3cc(Cl)ccc3c(NCCCNCCC(C)O)c2c1 (stereo not given) | -37.3% (active) | -19.8% (active) | 0.828% (active) | -18.8% (active) | -28.9% (active) | 3.74% (active) | -10.7% (active) | -38.2% (active) | 0.958% (active) | 43.7% (inactive)
